In PubChem BioAssay (Tox21):
Calls of active or inactive are those of the source. Calls follow the shape of the full dose curve.

Molecular target: Thyrotropin-releasing hormone receptor (Homo sapiens) (UniProt P34981)
Experiment: qHTS assay to identify small molecule agonists of the thyrotropin-releasing hormone receptor (TRHR) signaling pathway (AID 1346891);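 also: HEK293 cells expressing TRHR with calcium dye readout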
Settings: TRHR-HEK293 calcium fluorescence, agonist mode; series mostly up to 57.6 µM; activation: at the top concentration
From the text: National Center for Advancing Translational Sciences [NCATS] NIH Chemical Genomics Center [NCGC] U.S. Environmental Protection Agency [EPA] National Institutes of Environmental Health Sciences [NIEHS] National Toxicology Program [NTP] Assay overview: Thyrotropin-releasing hormone (TRH) receptor (TRHR) is a G-protein-coupled receptor which binds the tripeptide thyrotropin releasing hormone. TRHR is found in the brain and, when bound by TRH, acts (through phospholipase C) to increase intracellular inositol trisphosphate. It plays a crucial role in the anterior pituitary where it controls the synthesis and secretion of thyroid stimulating hormone and prolactin. The TRHR-Hek293 assay is a cell-based assay, and it has the potential to screen G protein-coupled receptors. A compound/drug can either activate (agonist) or suppress (antagonist) GPCRs that can be monitored by levels of intracellular calcium. Using this assay, the Tox21 10K compound library was screened to identify potential TRHR agonists.
Assay Protocol Summary: The TRHR-Hek293 cells were dispensed at 1500cells/4uL/well in 1536-well black-clear bottom plates using a Multidrop dispenser. After the assay plates were incubated at a 37 C/5% CO2 incubator for 18 hours, 4 uL of Dye-Loading Solution was added to each well. The plates were incubated at 37 C for 2 hours. For agonist mode, 23 nL of compounds dissolved in DMSO, positive controls or DMSO only was transferred to the assay plate by a pin tool. The fluorescence intensity in the plates was measured using FDSS 7000EX kinetic plate reader for 3 min at 1 sec intervals. Each test compound was measured at 15 concentrations and in triplicates.
% is scaled to controls: 0 for no effect and ±100 for the full control effect.

Chain of Thyrotropin-releasing hormone receptor (Homo sapiens) (P34981 whole entry, looked up): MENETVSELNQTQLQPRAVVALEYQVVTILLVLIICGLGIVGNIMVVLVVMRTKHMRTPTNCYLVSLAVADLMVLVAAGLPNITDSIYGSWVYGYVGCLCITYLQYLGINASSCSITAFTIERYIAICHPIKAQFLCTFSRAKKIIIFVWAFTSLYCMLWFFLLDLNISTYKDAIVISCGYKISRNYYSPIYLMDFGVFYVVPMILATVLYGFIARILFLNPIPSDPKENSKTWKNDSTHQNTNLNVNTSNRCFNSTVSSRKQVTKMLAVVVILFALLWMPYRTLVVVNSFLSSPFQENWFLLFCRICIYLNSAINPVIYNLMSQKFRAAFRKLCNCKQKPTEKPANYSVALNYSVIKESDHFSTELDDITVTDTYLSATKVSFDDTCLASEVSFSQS

| Structure (SMILES) | activation |
| --- | --- |
| CCCOC(=O)CCCCC(=O)OCCC | -0.0588% (inactive) |
| O=C(Oc1ccccc1C(=O)O)c1ccccc1O | -0.41% [at 26.5 µM] (inactive) |
| CCC(O)C(C)(C)C (stereo not given) | -0.453% (inactive) |
| CC(C)COC(=O)CCCCC(=O)OCC(C)C | 0.664% (inactive) |
| C=CCOC(=O)c1ccc(C(=O)OCC=C)c(C(=O)OCC=C)c1 | 0.184% (inactive) |
| C1=C\CC/C=C\CC/1 | -0.426% (inactive) |
| C=CCOc1cc(Cl)ccc1C(=O)NCCN(CC)CC | -0.346% [at 26.5 µM] (inactive) |
| CC(C)C(=O)c1ccccc1 | -0.261% (inactive) |
| CCCCCC1CCCC(=O)O1 (stereo not given) | -0.215% (inactive) |
| Cc1ccccc1C(=O)N1CC/C(=N\OS(=O)(=O)O)c2ccc(Cl)cc21 | 0.0276% [at 26.5 µM] (inactive) |
| CC(=O)N1CCN(c2ccc(O)cc2)CC1 | -0.0137% [at 26.5 µM] (inactive) |
| CCN(Cc1cccc(S(=O)(=O)O)c1)c1ccccc1 | -0.253% (inactive) |
| C=CC(C)(O)CC/C=C(\C)CC (stereo not given) | -0.448% (inactive) |
| CC(C)C(=O)Nc1cccc(C(F)(F)F)c1 | -0.0402% [at 26.5 µM] (inactive) |
| CCCCCCCCCCCCC1CO1 (stereo not given) | 0.0555% (inactive) |
| CC(=O)OCC(=O)[C@@]1(O)[C@H](OC(C)=O)C[C@H]2[C@@H]3CCC4=CC(=O)C=C[C@]4(C)[C@@]3(F)[C@@H](O)C[C@@]21C | 0.0415% [at 26.5 µM] (inactive) |
| COc1cc(C=O)ccc1OC(=O)C(C)C | -0.488% (inactive) |
| Cc1cc(O)c2c(c1)C(=O)c1cccc(O)c1C2=O | -0.0284% [at 26.5 µM] (inactive) |
| CCC(C)N (stereo not given) | -0.235% (inactive) |
| NS(=O)(=O)c1cc2c(cc1Cl)NC(CC1CCCC1)NS2(=O)=O (stereo not given) | -0.145% [at 26.5 µM] (inactive) |

| Structure (SMILES) | activation |
| --- | --- |
| CC(C)(C)c1ccc(C=O)cc1 | 0.373% (inactive) |
| C[Si]1(C)N[Si](C)(C)N[Si](C)(C)N1 | -0.192% (inactive) |
| CCN(CC)C(=O)C1CN2CCc3cc(OC)c(OC)cc3C2CC1OC(C)=O (stereo not given) | 0.0946% [at 26.5 µM] (inactive) |
| CN(C)CCCNCCC#N | -0.0181% (inactive) |
| CC(Cl)COP(=O)(OCC(C)Cl)OCC(C)Cl (stereo not given) | -0.264% (inactive) |
| Nc1cc(C(=O)O)ccc1Cl | -0.553% (inactive) |
| Cc1ccccc1N1CCN(CCc2nnc3n2CCCC3)CC1 | -0.131% [at 26.5 µM] (inactive) |
| Nc1ccc(C(=O)OCC(O)CO)cc1 (stereo not given) | -0.1% [at 26.5 µM] (inactive) |
| CCCCC(CC)COC(=O)c1ccccc1 (stereo not given) | -0.727% (inactive) |
| C=CCOc1c(Br)cc(Br)cc1Br | -0.115% (inactive) |
| Nc1nc(=O)n([C@@H]2O[C@H](CO)[C@@H](O)[C@@H]2F)cc1I | -0.256% [at 26.5 µM] (inactive) |
| O=C(CN1CCN(Cc2ccc3c(c2)OCO3)CC1)N1c2ccccc2Sc2ccccc21 | 0.329% [at 26.5 µM] (inactive) |
| OC(CCN1CCCCC1)(c1ccccc1)c1ccccc1 | 4.73% [at 26.5 µM] (inactive) |
| BrC/C=C/CBr | 0.238% [at 11.8 µM] (inactive) |
| OCCCCCCCl | -0.267% (inactive) |
| CC1=NN(c2ccc(S(=O)(=O)O)cc2)C(=O)C1N=Nc1ccccc1 (stereo not given) | 0.0553% (inactive) |
| CC(=O)OC[C@H]1O[C@@H](OC(C)=O)[C@H](OC(C)=O)[C@@H]1OC(C)=O | 0.12% [at 26.5 µM] (inactive) |
| O=C(O)c1c(Cl)ccc(Cl)c1Cl | -0.0212% (inactive) |
| CC(CC(=O)O)CC(C)(C)C (stereo not given) | -0.0051% (inactive) |
| CC(=O)Nc1ccc(C)cc1 | 0.0954% (inactive) |
